# Literature values as cited in PubChem BioAssay AID977611.
# About 3,900 (100%) of roughly 3,900 compounds were called active. Cut-off not given; nearly all actives show Kd up to about 4200 µM. The set was probably picked from earlier hits. The list shows a part of the results. Positions of bridges follow the written chain, without caps; N, C: chain ends. Bridge positions count the residues as written; N and C are the ends. Non-standard residues stand in square brackets, D forms with d. Residues, ends and D or L forms follow the SMILES beside them. Peptide text beside a SMILES is read from it. Orn(CH(NH2)2) = NC(N)NCCC[C@H](N)C(=O)O
# Experiment: PubChem AID 977611
# Details: PDB protein-ligand complexes, literature Kd
smiles,measurement,setting,value
OC[C@H]1O[C@H](O[C@H]2[C@H](O)[C@@H](O)[C@@H](O[C@H]3[C@H](O)[C@@H](O)[C@@H](O[C@H]4[C@H](O)[C@@H](O)[C@@H](O)O[C@@H]4CO)O[C@@H]3CO)O[C@@H]2CO)[C@H](O)[C@@H](O)[C@@H]1O,Kd,"protein: Outer membrane protein SusF, PDB entry 4fe9",990000 nM (active)
C[C@H]1O[C@H](O[C@H]2[C@H](O)[C@@H](O)[C@@H](O[C@H]3[C@H](O)[C@@H](O)[C@@H](O)O[C@@H]3CO)O[C@@H]2CO)[C@H](O)[C@@H](O)[C@@H]1N[C@H]1CC(CO)[C@@H](O)[C@H](O)[C@H]1O (some centres not stated),Kd,"protein: Carbohydrate ABC transporter substrate-binding protein, CUT1 family (TC 3.A.1.1.-) EUR_01830, PDB entry 4uac",288 nM (active)
C[C@@H]1O[C@@H](O)[C@H](O)[C@H](O)[C@H]1O[C@H]1O[C@H](CO)[C@@H](O)[C@H](O[C@H]2O[C@H](C)[C@@H](O)C[C@H]2O)[C@@H]1O[C@H]1O[C@H](CO)[C@H](O)[C@H](O[C@@H]2O[C@@H](C)[C@H](O[C@H]3O[C@H](CO)[C@@H](O)[C@H](O[C@H]4O[C@H](C)[C@@H](O)C[C@H]4O)[C@@H]3O[C@H]3O[C@H](CO)[C@H](O)[C@H](O)[C@H]3O)[C@@H](O)[C@H]2O)[C@H]1O,Kd,"protein: Bifunctional tail protein, PDB entry 3th0",75800 nM (active)
O=C1O[C@H](CO)[C@@H](O[C@@H]2O[C@H](CO)[C@@H](O)[C@H](O)[C@@H]2O)[C@H](O)[C@@H]1O,Kd,"protein: ABC transporter substrate-binding protein MnBP3, PDB entry 4pft",2.3 nM (active)
OC[C@H]1CNC[C@@H](O[C@H]2O[C@H](CO)[C@@H](O)[C@H](O)[C@@H]2O)[C@@H]1O,Kd,"protein: GLYCOSYL HYDROLASE FAMILY 71 BxGH99, PDB entry 4v27",217 nM (active)
O=P(O)(O)OC[C@H]1OC(O[C@@H]2O[C@H](CO)[C@@H](O)[C@H](O)[C@H]2O)[C@H](O)[C@@H](O)[C@@H]1O (some centres not stated),Kd,"protein: trehalose operon repressor, PDB entry 1BYK",10000 nM (active)
OC[C@H]1O[C@H](O[C@H]2[C@@H](O)[C@@H](CO)O[C@@H](O[C@H]3[C@H](O)[C@@H](O)[C@H](O)O[C@@H]3CO)[C@@H]2O)[C@H](O)[C@@H](O)[C@H]1O,Kd,"protein: PA-I GALACTOPHILIC LECTIN, PDB entry 2vxj",68000 nM (active)
CC(C)C[C@H]1NC(=O)[C@@H](Cc2c[nH]c3ccccc23)NC(=O)[C@@H](CCC(N)=O)NC(=O)[C@@H](Cc2c[nH]c3ccccc23)NC(=O)[C@@H](CCC(=O)O)NC(=O)[C@H]2CCCN2C(=O)[C@@H](Cc2ccc(O)cc2)NC(=O)[C@@H](CC(=O)O)NC(=O)[C@H](NC(=O)[C@@H](C)NC(=O)CNC(=O)[C@H](N)CCCCN)CSSC[C@H](C(=O)N[C@H](C)C(=O)N[C@H](C)C(=O)O)NC1=O,Kd,"protein: gp41 N-peptide, PDB entry 2r5b",2.5 nM (active)
same,Kd,"protein: gp41 N-peptide, PDB entry 2r5d",0.07 nM (active)
CC(=O)N[C@@H](C)C(=O)N[C@@H](CC(C)C)C(=O)N[C@H]1CSSC[C@@H](C(=O)N[C@@H](CCC(N)=O)C(=O)N[C@@H](Cc2ccccc2)C(=O)N[C@H](C(=O)N[C@@H](CCC(=O)O)C(N)=O)C(C)C)NC(=O)[C@H](Cc2ccc(O)cc2)NC(=O)[C@H](Cc2c[nH]c3ccccc23)NC(=O)[C@H](CCCNC(N)N)NC(=O)[C@H](CC(=O)O)NC(=O)[C@H](C(C)C)NC(=O)[C@H](CCCNC(N)N)NC(=O)[C@@H]2CCCN2C(=O)[C@H](CC(=O)O)NC(=O)[C@H](CC(=O)O)NC1=O (Ac-ALCDDP[Orn(CH(NH2)2)]VD[Orn(CH(NH2)2)]WYCQFVE-NH2; disulfide 3-13),Kd,"protein: des-gla factor viia (heavy chain), PDB entry 1dva",8.5 nM (active)
"CC[C@H](C)[C@H](NC(C)=O)C(=O)N[C@@H](CO)C(=O)N[C@@H]1C(=O)N[C@@H](CCCN=C(N)N)C(=O)N[C@H]2CCCCNC(=O)CC[C@@H](C(=O)O)NC(=O)[C@@H]3CCC(=O)OC[C@H](NC(=O)[C@@H]4CCCN4C(=O)[C@H](Cc4ccc(O)cc4)NC2=O)C(=O)N[C@@H](CC(=O)O[C@@H]1C)C(=O)N[C@@H](Cc1c[nH]c2ccccc12)C(=O)N3 (Ac-ISTRKYPSDWEE-OH; ester 3-9, 8-11; lactam 5-12)",Kd,"protein: Bovine Cationic trypsin, PDB entry 4ktu",685 nM (active)
C[C@@H]1NC(=O)[C@@H]2CSSC[C@H](NC(=O)CN)C(=O)N[C@@H](CSSC[C@@H](C(N)=O)NC(=O)[C@H](CCCNC(N)N)NC(=O)[C@H](Cc3c[nH]c4ccccc34)NC1=O)C(=O)N[C@@H](CO)C(=O)N[C@@H](CC(=O)O)C(=O)N1CCC[C@H]1C(=O)N[C@@H](CCCNC(N)N)C(=O)N2,Kd,"protein: A-AChBP, PDB entry 2byp",0.88 nM (active)
